Measured values published in PubChem BioAssay.
Active and inactive are the calls of the source.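 Rule for the calls, unless noted: active = NADPH fluorescence slope more negative than the mean of all samples by about 3 SD, 99.7% confidence; inactive = the rest.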

Columns and labels:
[1] = inhibitors of TNFa-induced NFkB p65 translocation, primary screen, imaging, HUVEC, MLSMR starter and 10KST1 sets (AID 438;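 active = inhibition above 20% together with a positive visual image hit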;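 note: compound added about 3h40 before a 20 min TNFalpha stimulation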;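 for inhibition: signal is the nuclear over cytoplasmic p65 intensity ratio per well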); conditions: HUVEC TNFa-induced p65 nuclear translocation; cell count: measured here: nuclei count (cytotoxicity indicator), at 2.08 µM; inhibition: at 2 µM, stronger effect = higher value, 0% TNFa-plus-vehicle, 100% no-TNFa wells
[2] = inhibitors of mutant huntingtin aggregation, primary screen, imaging, exon1htt(103Q)mCFP cells, high-content imaging (AID 483;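 active = visual image review flags a hit and inhibition of aggregation exceeds 20%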;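 note: compound exposure lasted 3 days before fixation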;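 for nuclei count: percent of the per-plate median nuclei count of sample wells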); conditions: exon1htt(103Q)mCFP cell line, aggregate imaging, at 2 µM; inhibition of aggregation: stronger effect = higher value; nuclei count: measured here: cell count, toxicity
[3] = inhibitors of E-selectin induction by TNFa, primary screen, imaging, HUVEC, immunofluorescence, MLSMR starter and 10KST1 sets (AID 487;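 active = visually confirmed hit in the image check and inhibition above 20%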;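 for inhibition: signal is fraction of cell area covered by stained E-selectin grains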;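 for nuclei count: 100% = median nuclei count of all wells on the same plate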); conditions: HUVEC TNFalpha-induced E-selectin immunofluorescence imaging, at 2 µM; inhibition: stronger effect = higher value; nuclei count: measured here: cell number, toxicity
[4] = molecular target: Voltage-gated potassium channel subunit beta-2 (Rattus norvegicus) (UniProt P62483); assay: KvBeta enzyme negative modulators, primary screen, biochemical, NADPH fluorescence (AID 622;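 active = fluorescence slope higher than the sample average by over 3 SD, cut at about -0.22 in these data, passing the limit was not always enough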;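 note: slope of raw intensity against log time taken from 70 to 1610 s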); conditions: recombinant KvBeta, 4-cyanobenzaldehyde reduction, at 10 µM, stronger effect = higher value
Sequence of Voltage-gated potassium channel subunit beta-2 (Rattus norvegicus) (P62483 whole entry, looked up): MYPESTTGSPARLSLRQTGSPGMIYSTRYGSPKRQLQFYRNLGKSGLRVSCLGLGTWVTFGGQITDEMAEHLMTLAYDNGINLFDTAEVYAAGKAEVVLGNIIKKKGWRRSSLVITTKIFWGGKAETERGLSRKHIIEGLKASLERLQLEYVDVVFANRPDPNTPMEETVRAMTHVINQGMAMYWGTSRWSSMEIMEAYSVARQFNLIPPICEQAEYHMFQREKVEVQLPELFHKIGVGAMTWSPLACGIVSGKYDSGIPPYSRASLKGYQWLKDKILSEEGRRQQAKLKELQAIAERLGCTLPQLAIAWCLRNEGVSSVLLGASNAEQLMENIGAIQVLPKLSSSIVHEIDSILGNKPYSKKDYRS

[5] = molecular target: Voltage-gated potassium channel subunit beta-2 (Rattus norvegicus) (UniProt P62483); assay: KvBeta positive modulators, primary screen, biochemical, NADPH fluorescence (AID 623); conditions: Recombinant KvBeta, NADPH fluorescence decrease slope, 10 min; at 10 µM; stronger effect = lower value;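 note: fluorescence intensity change per second fitted from 20 to 320 s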
[6] = molecular target: Alpha-2C adrenergic receptor (Homo sapiens) (UniProt P18825); assay: modulators of alpha2C/GIRK thallium flux, primary screen, cell-based, HEK293 alpha2C/GIRK1/2 (AID 624;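 active = fluorescence slope after compound addition differing from the mean of all screened samples at 99.7% confidence, in either direction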;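 note: slope of fluorescence ratio to pre-addition baseline per second over 15 to 24 s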); conditions: thallium flux BTC fluorescence, at 10 µM, actives lie on both sides
Sequence of Alpha-2C adrenergic receptor (Homo sapiens) (P18825 whole entry, looked up): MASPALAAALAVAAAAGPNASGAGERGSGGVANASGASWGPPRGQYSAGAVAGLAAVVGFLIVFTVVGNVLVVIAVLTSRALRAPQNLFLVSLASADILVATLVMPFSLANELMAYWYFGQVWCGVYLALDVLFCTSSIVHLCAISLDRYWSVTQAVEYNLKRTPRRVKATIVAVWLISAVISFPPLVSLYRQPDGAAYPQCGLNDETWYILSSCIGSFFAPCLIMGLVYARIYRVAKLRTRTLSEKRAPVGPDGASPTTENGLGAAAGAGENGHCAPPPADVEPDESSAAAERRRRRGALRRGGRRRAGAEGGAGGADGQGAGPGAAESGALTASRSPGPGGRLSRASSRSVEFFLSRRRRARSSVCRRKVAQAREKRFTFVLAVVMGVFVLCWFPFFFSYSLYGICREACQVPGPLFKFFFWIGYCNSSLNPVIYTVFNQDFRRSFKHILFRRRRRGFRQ

[7] = inhibitors of Sendai virus-induced IRF3 signaling, primary screen, TLR/RLR signaling modifier project, cell-based, Sendai virus stimulus, luciferase, 10K MLSCN set (AID 602276;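 active = inhibition at or above 50% at 10 µM; inactive = inhibition below 50%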;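 note: firefly luciferase from ISG56 promoter only with Renilla not read in this screen; 0% = Sendai virus plus DMSO and 100% = medium plus DMSO without virus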); conditions: HEK293 RL24 IRF3 luciferase reporter, at 10 µM, stronger effect = higher value
[8] = inhibitors of poly I:C-induced TLR3 signaling, primary screen, cell-based, poly I:C stimulus, luciferase, 10K MLSCN set (AID 602277;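 active = inhibition of the reporter signal at or above 50%; inactive = inhibition below 50%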); conditions: HEK293-TLR3 RL24 IRF3 luciferase reporter, at 10 µM, stronger effect = higher value

Compound	cell count [1]	inhibition [1]	inhibition of aggregation [2]	nuclei count [2]	inhibition [3]	nuclei count [3]	fluorescence slope [4]	NADPH fluorescence slope [5]	slope [6]	inhibition [7]	inhibition [8]
Cc1c(C)[n+](=O)c2c(n1[O-])CCCCC2	545	-27.9% (inactive)	10.6% (inactive)	81.3%	36.9% (inactive)	63.9%	-0.491 (inactive)	-4.7e-05 (inactive)	0.00652 (inactive)	-0.779% (inactive)	22.1% (inactive)
CC1=C(C(=O)OC2CCCC2)C(c2ccc(C)o2)C2=C(CC(c3cccs3)CC2=O)N1 (stereo not drawn)	346	3.5% (inactive)	-7.2% (inactive)	81.1%	-10.5% (inactive)	99%	-0.459 (inactive)	-5.5e-05 (inactive)	0.00301 (inactive)	-5.28% (inactive)	16.8% (inactive)
CCOC(=O)c1ccc(NC(=O)COc2ccc(-n3cnnn3)cc2)cc1	354	-0.5% (inactive)	-2.9% (inactive)	60.6%	5% (inactive)	102%	-0.405 (inactive)	-1.2e-05 (inactive)	0.00538 (inactive)	1.41% (inactive)	11.4% (inactive)
CCN(CCO)C(=O)CC(c1ccccc1)c1cc(Br)ccc1O (stereo not drawn)	357	15% (inactive)	-0.8% (inactive)	102%	-31.9% (inactive)	102%	-0.331 (inactive)	-6.1e-05 (inactive)	0.00761 (inactive)	13.1% (inactive)	20.3% (inactive)
COC(=O)C1=C(C)NC(C)=C(C(=O)OC)C1C1CC=CCC1 (stereo not drawn)	377	1.7% (inactive)	24.3% (inactive)	91.2%	32.4% (inactive)	93.7%	-0.456 (inactive)	8.7e-05 (inactive)	0.00547 (inactive)	8.91% (inactive)	22.8% (inactive)
O=C(Nc1ncnc2sc3c(c12)CCC3)c1ccco1	289	-1.6% (inactive)	0.8% (inactive)	75.8%	-12.5% (inactive)	118%	-0.327 (inactive)	-4.2e-05 (inactive)	0.00564 (inactive)	-7.87% (inactive)	-0.691% (inactive)
CN(C)CCNC(=O)c1ccc(COCC(F)(F)F)cc1	500	-2.2% (inactive)	-17.1% (inactive)	112%	-22.6% (inactive)	99%	-0.408 (inactive)	-3.8e-05 (inactive)	0.00605 (inactive)	14.2% (inactive)	9.51% (inactive)
Cc1ccc(CCNC(=O)C2CCCN(S(=O)(=O)c3cnc[nH]3)C2)cc1 (stereo not drawn)	603	-0.2% (inactive)	-6.4% (inactive)	99.1%	-89.2% (inactive)	135%	-0.577 (inactive)	-1.4e-06 (inactive)	0.00614 (inactive)	1.87% (inactive)	18% (inactive)
COC(=O)c1cccc(NC(=O)CSc2nnc(COc3ccc(C#N)cc3)n2-c2ccccc2)c1	599	3.7% (inactive)	-5.1% (inactive)	91.2%	-64.7% (inactive)	120%	-0.586 (inactive)	4.9e-05 (inactive)	0.00802 (inactive)	-22% (inactive)	-18.5% (inactive)
CCOCCCNC(=O)Cn1cc2c(n1)CCCCC2	486	-2.3% (inactive)	19.4% (inactive)	88.9%	-25.4% (inactive)	109%	-0.605 (inactive)	-1.2e-05 (inactive)	0.00693 (inactive)	3.75% (inactive)	19.9% (inactive)
Cc1cccc(NC(=O)c2ccccc2O)c1C	497	4.9% (inactive)	-10% (inactive)	98.2%	-5.3% (inactive)	122%	-0.482 (inactive)	-2.8e-05 (inactive)	0.00603 (inactive)	-45.5% (inactive)	-93.4% (inactive)
CN(C)c1cc(NC(=O)CN2CCOCC2)c2ccccc2n1	863	1.2% (inactive)	6.6% (inactive)	101%	-75% (inactive)	131%	-0.549 (inactive)	-3.5e-05 (inactive)	0.00612 (inactive)	9.32% (inactive)	46.3% (inactive)
Cc1ccc2c(c1)CCCN2C(=O)Nc1ccc2c(c1)OCO2	365	-0.8% (inactive)	-9.3% (inactive)	102%	-34.4% (inactive)	102%	-0.592 (inactive)	-4.4e-05 (inactive)	0.00347 (inactive)	13.6% (inactive)	14.5% (inactive)
Fc1ccc(C(c2nnnn2Cc2ccco2)N2CCN(C3CCCCC3)CC2)cc1 (stereo not drawn)	297	-3.3% (inactive)	11.4% (inactive)	98%	-98.2% (inactive)	130%	-0.552 (inactive)	3.4e-05 (inactive)	0.00429 (inactive)	-10.1% (inactive)	-16.4% (inactive)
Cc1csc2ncc(C(=O)Nc3ccccc3Cl)c(=O)n12	677	5.8% (inactive)	-20% (inactive)	95.1%	-12.3% (inactive)	116%	-0.486 (inactive)	5.1e-06 (inactive)	0.00716 (inactive)	-29% (inactive)	-83.1% (inactive)
CCOc1ccc2[nH]c(=O)c(CN(Cc3nnnn3CCc3ccccc3)CC3CCCO3)cc2c1 (stereo not drawn)	742	-1.7% (inactive)	-4.9% (inactive)	113%	17.7% (inactive)	107%	-0.476 (inactive)	-0.000196 (inactive)	0.00465 (inactive)	3.9% (inactive)	16.9% (inactive)
CC1(c2ccc(Cl)cc2)NC(=O)N(CC(=O)NC(=O)NCc2ccco2)C1=O (stereo not drawn)	482	2.9% (inactive)	-25.8% (inactive)	102%	-48.5% (inactive)	110%	-0.399 (inactive)	-4.4e-05 (inactive)	0.00253 (inactive)	14.9% (inactive)	18.4% (inactive)
Cc1cnn(Cc2ccccc2)c1N	638	2.3% (inactive)	-4.6% (inactive)	105%	25.6% (inactive)	100%	-0.6 (inactive)	-3.5e-05 (inactive)	0.00669 (inactive)	14.7% (inactive)	21.3% (inactive)
CCOC(=O)Cn1nnnc1C(C(C)C)N(Cc1cc2c(C)cc(C)cc2[nH]c1=O)C1CCCC1 (stereo not drawn)	666	-13.4% (inactive)	-17.6% (inactive)	97.7%	39.1% (inactive)	106%	-0.498 (inactive)	1.1e-05 (inactive)	0.0076 (inactive)	-15.9% (inactive)	10.4% (inactive)
COc1ccc(C2C(C#N)=C(N)OC3=C2C(=O)CC(C)C3)c(OC)c1OC (stereo not drawn)	349	15.6% (inactive)	5.8% (inactive)	123%	11.3% (inactive)	102%	-0.479 (inactive)	2e-05 (inactive)	0.00381 (inactive)	-3.81% (inactive)	19.1% (inactive)
COc1ccc(CCNC(=O)CSCc2n[nH]c(=O)[nH]2)cc1OC	330	1.6% (inactive)	-15.4% (inactive)	99.5%	-97.5% (inactive)	131%	-0.476 (inactive)	-3.9e-05 (inactive)	0.00502 (inactive)	19.2% (inactive)	24.3% (inactive)
CCCCc1cc(=O)oc2cc(OCC(=O)N(CC)CC)c(Cl)cc12	586	0% (inactive)	-3.9% (inactive)	102%	-56.9% (inactive)	123%	-0.596 (inactive)	7.2e-08 (inactive)	0.00654 (inactive)	12.5% (inactive)	30.7% (inactive)
O=C1NC(=O)C(CC(=O)N(Cc2ccco2)C2(C(=O)NC3CCCC3)CCCCC2)N1 (stereo not drawn)	670	-7.4% (inactive)	28.8% (active)	106%	-67.8% (inactive)	127%	-0.534 (inactive)	-3.9e-05 (inactive)	0.00746 (inactive)	-0.4% (inactive)	18.4% (inactive)
C=CCn1c(SCC(=O)Nc2ccccc2OC)nnc1-c1ccccn1	684	9.1% (inactive)	32.8% (inactive)	65.8%	-6.9% (inactive)	113%	-0.344 (inactive)	-2.6e-05 (inactive)	0.0051 (inactive)	7.11% (inactive)	18.2% (inactive)
CCCCN=CC1=C(O)C(C(=O)OC)C(C)(C)CC1=O (stereo not drawn)	390	-4.3% (inactive)	10.6% (inactive)	106%	-21.7% (inactive)	123%	-0.392 (inactive)	-6.2e-07 (inactive)	0.0055 (inactive)	-0.949% (inactive)	-9.49% (inactive)
CC(C)OC(=O)CSc1nnc(-c2ccc(C(C)(C)C)cc2)n1N	396	-2.3% (inactive)	4.2% (inactive)	80.6%	-158% (inactive)	210%	-0.469 (inactive)	-3.9e-05 (inactive)	0.00343 (inactive)	1.32% (inactive)	14% (inactive)
COc1cc(OC)cc(OCC(O)Cn2cnc(-c3ccccc3)c2)c1 (stereo not drawn)	586	6% (inactive)	-5.4% (inactive)	92.1%	11.1% (inactive)	94.7%	-0.469 (inactive)	-4e-05 (inactive)	0.00517 (inactive)	17.6% (inactive)	31.3% (inactive)
CCOC(=O)N1CCC(N2C(=O)c3ccccc3C2Nc2ccc3c(C)cc(=O)oc3c2)CC1 (stereo not drawn)	654	2.3% (inactive)	-19.4% (inactive)	101%	-65.6% (inactive)	121%	-0.0451 (active)	-9.7e-08 (inactive)	0.00764 (inactive)	14.2% (inactive)	18% (inactive)
